Screens: PubChem, several laboratories
UBC9 SUMO inh: inhibitors of in vitro SUMOylation cascade, primary screen, biochemical, HTRF, uHTS. SUMO-conjugating enzyme UBC9 (Homo sapiens), P63279. HTRF SUMOylation assay, SAE1/SAE2 + UBC9. inhibition, % at 35 µM. hit rate 0.36% among 290,000. AID 2006, 2009; in the data active means inhibition above about 50%, passing the limit was not always enough
ALR H2O2 inh: inhibitors of human ALR sulfhydryl oxidase, primary screen, biochemical, H2O2 detection, HRP-luminol luminescence, single point | FAD-linked sulfhydryl oxidase ALR (Homo sapiens), P55789 | purified ALR, DTT oxidation | inhibition, % (concentration not given with the values) | hit rate 3.8% among 290,000 | AID 485317, 2010;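 active means mean replicate inhibition above about 79%, with every replicate also reaching it, limit read from the data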
Cardio protect: cardioprotection against H2O2-induced cell death, primary screen, uHTS, H9c2 cells, ATPLite luminescence; H9c2 cardiomyocytes, H2O2 injury protection, 2 h; protection from H2O2 cell death, % at 20 µM; hit rate 0.63% among 360,000; AID 588492, 2011;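 active means compounds giving at least 50% protection of heart cells from peroxide-induced death in the single-dose screen, raw or plate-pattern-corrected value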;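 further: 0% = DMSO wells with peroxide and 100% = DMSO wells without peroxide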
NTR1 agonist: agonists of human NTR1, primary screen, imaging, U2OS cells, beta-arrestin-GFP, high content | Neurotensin receptor type 1 (Homo sapiens), P30989 | activation, % at 20 µM | AID 493036, 2011 | hit rate 0.17% among 330,000 | NTR1-U2OS beta-arrestin-GFP spot imaging, agonist mode;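 active means activation at or above 40% of the spot to cytoplasm intensity ratio, with at least 20 cells analyzed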;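 further: 0% = DMSO without peptide and 100% = 100 nM NTR1 peptide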
Target sequence (P30989 whole entry, looked up): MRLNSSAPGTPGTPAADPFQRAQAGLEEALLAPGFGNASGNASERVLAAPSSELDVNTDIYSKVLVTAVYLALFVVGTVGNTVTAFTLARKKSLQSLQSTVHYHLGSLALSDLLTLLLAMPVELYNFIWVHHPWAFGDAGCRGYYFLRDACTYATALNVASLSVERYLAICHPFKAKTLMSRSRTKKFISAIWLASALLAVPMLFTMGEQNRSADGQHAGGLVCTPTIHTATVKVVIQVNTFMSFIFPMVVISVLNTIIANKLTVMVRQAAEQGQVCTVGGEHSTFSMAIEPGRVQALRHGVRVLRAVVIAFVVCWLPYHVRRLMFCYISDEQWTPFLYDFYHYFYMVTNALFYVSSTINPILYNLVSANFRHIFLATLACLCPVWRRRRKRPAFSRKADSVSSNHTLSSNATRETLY
* hit, by the source's call; ? = inconclusive; · = not tested or not shown. Rows were chosen to be rich in hits. Some 3.9% of all compounds tested hit in one or more screens of this group.

SMILES	UBC9 SUMO inh	ALR H2O2 inh	Cardio protect	NTR1 agonist
COc1ccc(C2/C(=C(/O)c3ccc4c(c3)CC(C)O4)C(=O)C(=O)N2CCCn2ccnc2)cc1OC (stereo not given)	·	·	-2	·
COc1cc(/C=C/c2cc[n+](C)cc2)ccc1OCC(=O)Nc1ccccc1	33	-14	0	1
Nc1nc(-c2cc3c(cc2Cl)OCCO3)cs1	-4	99*	-4	0
COc1ccc(-c2ccnc3c(C#N)cnn23)cc1	?	-3	5	1
CC(C)NC(=S)Nc1ccc(S(=O)(=O)Nc2ncccn2)cc1	12	3	5	1
O=C(NCc1ccc(Cl)cc1)C1CCCN(S(=O)(=O)c2cnc[nH]2)C1 (stereo not given)	-10	94*	-1	1
CC1CCCN(CCC(=O)c2ccc(Br)cc2)C1 (stereo not given)	9	99*	-11	1
N#C/C(=C/c1ccncc1)c1nc2ccccc2s1	6	-12	-3	-2
COC(=O)c1ccc(COc2ccc(Cl)cc2)o1	1	-8	-9	0
CC1Cc2ccccc2N1S(=O)(=O)c1cccc(C(=O)Nc2cccnc2)c1 (stereo not given)	-5	-5	-4	0
Cn1nc(-c2ccc(Cl)cc2)c2cc(C(=O)NCC3CCCO3)sc21 (stereo not given)	30	93*	2	5
CCOc1ccc(S(=O)(=O)Nc2nc3ccccc3nc2Nc2ccc(N3CCOCC3)cc2)cc1	24	93*	-10	1
Nc1c(C(=O)N2CCCCC2)sc(=S)n1-c1ccccc1	-4	99*	2	1
COCCn1nnnc1CN(CCc1ccc(OC)c(OC)c1)Cc1cc2ccc(C)cc2[nH]c1=O	27	-19	6	-1
O=C(CN1C(=O)NC(Cc2ccccc2)C1=O)Nc1ccc(F)c(Cl)c1 (stereo not given)	·	-3	5	4
Nc1c(C(=O)Nc2ccccc2)sc2nc(-c3cccnc3)ccc12	30	-3	·	0
O=C(Nc1ccc(Nc2ccccc2)cc1)c1ccc(Cl)cc1[N+](=O)[O-]	·	27	-10	6
COc1ccc2sc(N(CCN(C)C)C(=O)c3cc(Cl)sc3Cl)nc2c1	-18	-18	5	1
Cc1ccc(C(C)C)c(OCc2ccc(C(=O)N/N=C/c3ccc(O)c(O)c3)cc2)c1	-17	97*	97*	1
Cc1ccc(-c2nc(CS(=O)CC(=O)NCc3ccccc3)c(C)o2)cc1 (stereo not given)	-7	98*	-4	0
Cc1sc2nc(SCC(=O)O)[nH]c(=O)c2c1C	14	7	0	2
C=CCN1CN=C(NS(=O)(=O)c2ccc(NC(C)=O)cc2)NC1	5	-5	-6	0
CSc1nsc(SCC(=O)Nc2cccc(NC(C)=O)c2)n1	3	99*	1	-1
Cc1cc(NC(=O)COc2ccc3ccccc3c2)no1	-16	-8	-5	0
Cc1ccccc1C(=O)Nc1ccc2c(C#N)c3nc4ccccc4nc3n2c1	49	12	65*	0
SMILES	UBC9 SUMO inh	ALR H2O2 inh	Cardio protect	NTR1 agonist
C/C(=N/NC(=O)c1ccc(-c2ccccc2)cc1)c1cc(O)cc(O)c1	-1	99*	-2	-2
Cc1cccc(N2CCN(C(=O)c3cn(C)c(=O)c4c3c3ccccc3n4C)CC2)c1C	-26	88*	10	21
O=C(c1nc[nH]c1C(=O)N1CCN(c2ccccc2)CC1)N1CCN(c2ccccc2)CC1	·	93*	11	1
Cc1ccc(NC(=O)c2nc[nH]c2C(=O)Nc2ccccc2F)cc1	·	·	-1	·
COc1ccc(-c2nc3cc(C)ccn3c2NCC2CCCO2)cc1OC (stereo not given)	·	74	6	12
CC1(C)Cc2c(c(=S)nc(-c3ccccc3)n2CCN2CCOCC2)CO1	2	97*	0	0
O=C(N/N=C/c1ccc(O)cc1)c1ccc(COc2cc(Cl)ccc2Cl)o1	12	28	68*	12
O=C(COc1ccc(/C=N/NC(=O)c2cccnc2)cc1)Nc1ccccc1	24	-10	19	1
Cn1c(=O)oc2cc(C(=O)c3ccccc3)ccc21	5	-5	-2	0
COCCNc1c2c(nc3ccccc13)CCC2	-14	-4	-3	-1
Oc1ccc(/C=N/NC(=S)Nc2cccnc2)cc1O	24	99*	22	2
C/C(=C\c1ccc(C(=O)O)cc1)c1ccc2c(c1)C(C)(C)CCC2(C)C	·	21	14	10
Cc1ccc(-c2nc3ncccn3c2Nc2ccccc2C)o1	29	98*	-3	0
Cc1ccc(C(C)C)c(OCC(=O)c2c(O)c3ccccc3oc2=O)c1	·	94*	8	1
Cc1cccc(NC(=O)CSc2ncnc3nc[nH]c23)c1	7	90*	3	0
